# PubChem BioAssay (NCI)
# About 83,000 compounds went through this panel and 20% of them were active in at least one assay; those are over-represented in the sample as a whole.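 For each line, cells grew in 96-well plates with the test compound present at a single concentration for 48 hours.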 Values without a mark were called inactive. Activity calls are given as the source filed them. Rule for the calls: active = growth percent below 10; inactive = the rest.
# Test system: MDA-MB-468 breast
# Assay: NCI-60 one-dose screen, 48 h (100 = growth as untreated, 0 = no growth, -100 = all killed)
# Settings: 10 µM unless noted
row,Compound,growth
1,N#Cc1ccc(OCc2nc(N)nc(N)c2-c2ccc(Cl)c(Cl)c2)cc1,35.4%
2,COc1cc(C2c3cc4c(cc3C(O)C(CO)C2CO)OCO4)cc(OC)c1OC (stereo not drawn),-17.7% (active)
3,CCN(CC)c1ccc(NC2=C(Cl)C(=O)c3nc(C)ccc3C2=O)cc1,-45% (active)
